Measured values taken from ChEMBL document CHEMBL3988442, “University of Dundee, Small-Polar-MMV Screening Library” (2021).
Screen size: about 48,000 compounds; about 13,000 (27%) showed an effect of 50% or more. The list shows a part of the results.

Tested on: Wolbachia pipientis
Experiment: Anti-Wolbachia Cell-Based Screen
Format: functional
Parameters: scale not given: in the data most compounds retested in dose-response had high values
Conditions: 5 µM

Going from Cc1nc(NC(=O)NCc2cccnc2NCCN(C)C)sc1C to COc1ccc(C(=O)O)cc1-c1cccc(C(C)N(C)C)c1 (stereo not drawn), the “Percent Effect” value rises from -3.378% to -0.7125%.

First: COCCN1CCC2(C1)c1ccccc1S(=O)(=O)N2Cc1ccccc1.O=C(O)C(F)(F)F (stereo not drawn)
Second: COCCN1CCC2(C1)c1ccccc1S(=O)(=O)N2C.O=C(O)C(F)(F)F (stereo not drawn)
The “Percent Effect” value of the first is lower: 6.934% for the first, 90.85% for the second.

First: COCCN1C2(CCN(CC3CC3)C2)c2ccccc2S1(=O)=O.O=C(O)C(F)(F)F (stereo not drawn)
Second: Cc1csc2c(C3CCN(CCCOc4ccccc4)CC3)nc(C)n12
The “Percent Effect” value of the first is higher: 102.4% for the first, 96.85% for the second.

Compared with Cc1ccc(-n2ncc(C(=O)NC3CC(C)(C)NC(C)(C)C3)c2N)cc1, Cc1c(C(=O)NC2CC(C)(C)NC(C)(C)C2)cnn1-c1ccc(F)cc1 is lower in “Percent Effect” value: 174.2% for the first, -13.93% for the second.

Compared with CC1(C)CC(NC(=O)c2cnn(-c3ccccc3F)c2N)CC(C)(C)N1, CC(C)C(=O)Nc1cc(C(=O)NC2CC(C)(C)NC(C)(C)C2)nn1C is lower in “Percent Effect” value: 151.8% for the first, -26.3% for the second.

Compared with Cc1ccc(-n2ncc(C(=O)NC3CCCCC3)c2N)cc1, Cc1nc(C(=O)NC2CCN(CCOc3ccc(Br)cc3)CC2)cs1 is higher in “Percent Effect” value: 3.957% for the first, 6.734% for the second.

First: CC(C)(C)SCCNC(=O)[C@@]12CNC[C@@H]1CN(S(C)(=O)=O)C2
Second: COc1cccc2c1N(S(=O)(=O)c1cc(C(=O)O)cs1)CCC2
The “Percent Effect” value of the first is higher: 5.951% for the first, -3.989% for the second.

Compared with CC(C)Cc1noc(CN2CCN(CCOc3ccc(Cl)cc3)CC2)n1, Cc1ccc(OCCN2CCC(c3nc(C)n4c(C)csc34)CC2)cc1 is higher in “Percent Effect” value: -9.815% for the first, 140.7% for the second.

First: CCCc1n[nH]c(C2CN(CCCOc3ccccc3)CCO2)n1 (stereo not drawn)
Second: Cc1nc(C)n(CC2CN(CCOc3ccccc3F)CCO2)n1 (stereo not drawn)
The “Percent Effect” value of the first is lower: -4.502% for the first, 5.326% for the second.

Compared with Cc1nc(CCN2CCC(Oc3ccccc3F)CC2)cs1, Cc1csc2c(C3CCN(CCOc4ccccc4F)CC3)nc(C)n12 is higher in “Percent Effect” value: -0.6309% for the first, 93.69% for the second.

Compared with CN(CC(=O)N1CC(Oc2ccccc2Cl)C1)Cc1ccncc1, COc1ccc(C(=O)O)cc1-c1cccc2c1CCNC2 is higher in “Percent Effect” value: -2.119% for the first, 99.52% for the second.

Compared with Cc1cnc(-n2cnnc2)c(-c2cccc3c2CCNC3)c1, Cc1ccc(C(=O)O)cc1-c1cccc2c1CCNC2 is higher in “Percent Effect” value: -5.841% for the first, 128.8% for the second.

First: Cc1ccc(C(=O)O)cc1S(=O)(=O)N(C)c1cccc(C#N)c1
Second: O=C(O)c1cnc(-c2cccc3c2CCNC3)c(Cl)c1
The “Percent Effect” value of the first is lower: 8.363% for the first, 123.8% for the second.

Going from O=C(O)c1cnc(OCC2CC2)c(Cl)c1 to O=C(c1cnc(OCC(F)(F)F)c(Cl)c1)N1CCc2ccc(O)cc2C1, the “Percent Effect” value rises from -32.81% to -3.134%.
